{
  "source": "PubChem BioAssay AID485364",
  "about": "(National Center for Advancing Translational Sciences (NCATS), 2010)",
  "note": "Among all 360,000 compounds or so, about 11,000 (3.1%) were called active. Another 4% or so got no clear call; they are omitted. The sample as a whole holds a higher share of actives than the screen did. A number with no mark means an inactive call. Calls come from the whole dose curve; as a rule, active = well fitted inhibition curve with a large enough effect; inconclusive = small, poorly fitted or top-dose-only effect; inactive = no such curve, though single readings can be large or run the other way. % is set by controls: 0 for no effect and ±100 for the full control effect; potency is the fitted concentration of half-maximal effect.",
  "data": [
    {"target": "Schistosoma mansoni thioredoxin glutathione reductase (TGR) (UniProt Q962Y6)", "assay": "qHTS Assay for the Inhibitors of Schistosoma Mansoni Peroxiredoxins; note: nearly all actives have a fitted effect of over 60% in size", "settings": "purified TGR, DTNB reduction, TNB absorbance 405 nm; series mostly up to 114 µM; activity change, negative = inhibition: at the top concentration", "excerpt": "Schistosomiasis is a major neglected tropical disease that currently affects over 200 million. It is caused by different species of flatworms, such as Schistosoma mansoni. Over the last century, drugs to treat the disease have evolved from potassium antimonyl tartrate, artemisinin, oxamniquine, to praziquantel, with praziquantel remaining the universally-used single drug of choice over the past three decades. However, transmission rates have changed little with praziquantel, and there is evidence for the development of drug resistant parasites. Because there is currently no suitable alternative therapy available, there is an urgent need to identify new targets and drugs for schistosomiasis treatment. Thioredoxin glutathione reductase (TGR), one uniquely positioned S. mansoni enzyme, has been identified as a major component of the worms' distinct and compressed antioxidant \"firewall\". TGR is a multifunctional enzyme that catalyzes the interconversion between reduced and oxidized forms of both glutathione (GSH) and thioredoxins, thus making it an attractive new antiparasitic target. Recently, a quantitative high-throughput screen of the NIH Molecular Libraries Small Molecule Repository (MLSMR, ~71K at the time of the screen in 2007) was performed using an assay that targeted both TGR and peroxiredoxin2 (Prx2, an H2O2-reducing enzymatic component of the S. mansoni redox \"firewall\") by following the decrease of NADPH fluorescence. […] Additional mechanistic link between exogenous NO donation and parasitic injury for the oxadiazole-2-oxide class of compounds was also expanded and better defined. Although the screen addressed both TGR and Prx2, the assay required post-screen target deconvolution for further characterization of the actives. In addition, the fluorescence assay was also subject to fluorescence interference from compound library members. We have developed a 1536-well-based kinetic HTS assay to address TGR alone. The assay followed the reduction of 5, 5'-dithiobis (2-nitrobenzoic acid) (DTNB) (Ellman's reagent) by NADPH and measured the increase in absorbance at 412 nm of the reaction product, TNB. […] This assay format can be used to screen the current MLSMR collection (with >300K compounds available) to find novel TGR inhibitors. Furoxan is a good choice to serve as a positive control in the primary HTS assay.\nThree microliters of reagents (100 uM NADPH and 20 nM TGR or 100 uM NADPH as no-enzyme control) were dispensed into 1,536-well black clear-bottomed plates. Compounds (23 nL) were transferred via Kalypsys pin tool equipped with 1536-pin array (10 nL slotted pins, V&P Scientific, San Diego, CA). The plates were then be incubated for 15 min at room temperature, and 1 uL aliquot of 500 uM NADPH were added, immediately followed by a 1 uL aliquot of 15 mM DTNB to start the reaction. The plate was transferred to a ViewLux high-throughput CCD imager (Perkin-Elmer, Wellesley, MA) where kinetic measurements of the TNB absorbance were acquired using a 405 excitation filter. Throughout the screen, reagent bottles and all liquid lines were made light-tight to minimize reagent degradation. All screening operations were performed on a fully integrated robotic system (Kalypsys, San Diego, CA) containing one RX-130 and two RX-90 anthropomorphic robotic arms (Staubli, Duncan, SC). Library plates were screened starting from the lowest and proceeding to the highest concentration, and a \"double-dipping\" step of the highest concentration was required to access higher concentrations of compounds. Vehicle-only plates, with DMSO being pin-transferred to the entire column 5-48 compound area, were inserted uniformly at the beginning and the end of each library in order to monitor for and record any shifts in the background, which can be affected by reagent dispensers or loss in enzyme activity overtime. […]", "units": {"activity change, negative = inhibition": "%"}, "values": [
      {"smiles": "CCN(CC)C(=O)CSc1nc2cc3c(cc2c(=O)n1CCCC(=O)NCc1ccc2c(c1)OCO2)OCO3", "activity change, negative = inhibition": 2.19},
      {"smiles": "COc1cccc(N2C(=O)CC(N3CCc4ccccc4C3)C2=O)c1", "note": "(centres undefined)", "Potency": "39.8 µM (active)"},
      {"smiles": "Cc1onc(-c2ccc(F)cc2F)c1C(=O)Nc1cccc(C(F)(F)F)c1", "activity change, negative = inhibition": 0.861},
      {"smiles": "CCOC(=O)c1c(C)oc2nc(C)nc(N(CC(C)C)CC(C)C)c12", "activity change, negative = inhibition": -0.372},
      {"smiles": "CCOC(=O)c1ccc(N2C(=O)c3[nH]nc(-c4ccccc4)c3C2c2ccc(C(C)C)cc2)cc1", "note": "(centres undefined)", "activity change, negative = inhibition": 2.94},
      {"smiles": "CCCCC(CC)CNC(=O)C1CCN(S(=O)(=O)c2cccc3nsnc23)CC1", "note": "(centres undefined)", "activity change, negative = inhibition": -3.56},
      {"smiles": "COc1cc(CN(C(=O)c2ccccc2Br)c2ccccn2)cc(OC)c1OC", "activity change, negative = inhibition": -0.508},
      {"smiles": "COC(=O)c1ccc(NC(=O)c2cc(S(=O)(=O)N3CCC(C)CC3)cn2C)cc1", "activity change, negative = inhibition": 5.56},
      {"smiles": "Cc1ccc(CNC(=O)CSc2c(C)cnc3c2c(=O)n(C)c(=O)n3C)cc1", "activity change, negative = inhibition": 7.12},
      {"smiles": "CCS(=O)(=O)N1CCC(n2c(C)nc3cccnc32)CC1", "activity change, negative = inhibition": -1.46},
      {"smiles": "NC(=O)C1CCN(C(=O)c2cccc(NC(=O)c3nsc4ccccc34)c2)CC1", "activity change, negative = inhibition": -3.45},
      {"smiles": "COc1ccc(-c2nnc(NC(=O)CS(=O)(=O)c3ccc(Cl)cc3)o2)c(OC)c1", "activity change, negative = inhibition": 6.68},
      {"smiles": "CCCNc1ncnc2c1c(-c1ccccc1)cn2-c1ccc(OCC)cc1", "activity change, negative = inhibition": 17.8},
      {"smiles": "Clc1cccc(-c2nc3nc4ccccc4nc3n2Cc2ccco2)c1", "Potency": "17.8 µM (active)"},
      {"smiles": "O=C(NCC1COc2ccccc2O1)C1(c2ccccc2)CCCC1", "note": "(centres undefined)", "activity change, negative = inhibition": 37},
      {"smiles": "CCCn1c2ccccc2c2cnn(CC(=O)N(C)c3ccccc3CC)c(=O)c21", "activity change, negative = inhibition": -0.711},
      {"smiles": "CCOc1cc2[nH]c(=O)n(Cc3ccc(C(=O)NCCN(CC)CC)cc3)c(=O)c2cc1OCC", "activity change, negative = inhibition": 13.9},
      {"smiles": "Cc1nc2c(c(C)nn2-c2ccccc2)c(C)c1CCC(=O)NCCc1ccc(Cl)cc1", "activity change, negative = inhibition": 2.65},
      {"smiles": "Cc1occc1C(=O)N1CCCc2ccccc21", "Potency": "44.7 µM (active)"},
      {"smiles": "CCOc1ccc(NCCC(=O)c2ccc3c(c2)OCO3)cc1", "Potency": "1.41 µM (active)"},
      {"smiles": "COc1ccc(-c2c3c(=O)n(C)c(=O)n(C)c3c3c(C)nc4ccccc4n23)cc1", "activity change, negative = inhibition": -5.95},
      {"smiles": "CCCn1nc(C(=O)N2CCCc3ccccc32)c2ccccc2c1=O", "activity change, negative = inhibition": 4.87},
      {"smiles": "CCOc1ccc(N(CC)S(=O)(=O)N2CCCC(C(=O)NCc3ccc(SC)cc3)C2)cc1", "note": "(centres undefined)", "activity change, negative = inhibition": -1.82},
      {"smiles": "O=C(c1c(Cl)nc2sccn12)N1CCCc2ccccc21", "activity change, negative = inhibition": -18.7},
      {"smiles": "CC(Nc1ccc(-c2nc(-c3ccco3)no2)cc1[N+](=O)[O-])c1ccccc1", "note": "(centres undefined)", "Potency": "31.6 µM (active)"},
      {"smiles": "COc1ccc(OC)c(NC(=O)C2CCN(S(=O)(=O)c3ccc(C)cc3)CC2)c1", "activity change, negative = inhibition": -6.25},
      {"smiles": "O=C(Nc1nc2c(s1)CCCC2)c1ccccc1F", "activity change, negative = inhibition": 0.735},
      {"smiles": "Cc1ccc(Cl)cc1N1CCN(C(=O)CN2C(=O)COc3ccc(S(=O)(=O)N4CCOCC4)cc32)CC1", "activity change, negative = inhibition": 0.921},
      {"smiles": "Cc1cc(C)cc(NC(=O)CSc2oc(-c3ccccc3)nc2S(=O)(=O)c2ccc(Cl)cc2)c1", "activity change, negative = inhibition": -27.8},
      {"smiles": "O=C(N/N=C/C=C/c1ccco1)c1cccs1", "Potency": "3.55 µM (active)"},
      {"smiles": "CCc1cc(=O)oc2c(C)c(OCC(=O)NCCN3CCOCC3)ccc12", "activity change, negative = inhibition": -0.434},
      {"smiles": "CCCN1CCN(CCCNC(=O)c2ccc3nc(Cc4ccccc4)oc3c2)CC1", "activity change, negative = inhibition": 6.81},
      {"smiles": "CC(C)c1ccc(NC(=O)CN(C)S(=O)(=O)c2ccc3c(c2)c(=O)n(C)c(=O)n3C)cc1", "activity change, negative = inhibition": 9.79},
      {"smiles": "O=C(O)c1c(CNCc2cccc(F)c2)c2ccccc2n1Cc1ccccc1", "activity change, negative = inhibition": -14.8},
      {"smiles": "CCOc1ccc(N2C(=O)CC(N(CCc3ccc(OC)c(OC)c3)C(=S)Nc3ccccc3)C2=O)cc1", "note": "(centres undefined)", "activity change, negative = inhibition": -3.6},
      {"smiles": "COc1cc(C2CC(=O)c3cnc(NC(C)=O)nc3C2)cc(OC)c1OC", "note": "(centres undefined)", "activity change, negative = inhibition": -0.421},
      {"smiles": "Cc1cc(C)cc(C(=O)NCCN2CCOCC2)c1", "activity change, negative = inhibition": -4.78},
      {"smiles": "CCc1ccc(NC(=O)CN2C(=O)C(c3ccccc3)=NC23CCCCCC3)cc1", "activity change, negative = inhibition": -1.58},
      {"smiles": "COc1ccccc1NC(=O)c1cc(C2CC2)nc2c1c(C)nn2-c1ccc(C)cc1", "activity change, negative = inhibition": 18.1},
      {"smiles": "CCOc1cc(C2c3c(-c4ccc(Br)cc4)n[nH]c3C(=O)N2c2ccc(Cl)cc2)ccc1O", "note": "(centres undefined)", "activity change, negative = inhibition": -14.7},
      {"smiles": "COC(=O)c1ccc(COc2ccc(C#N)cc2)o1", "activity change, negative = inhibition": -7.11},
      {"smiles": "CCn1c(O)c2ccc(C(=O)N=NC(=O)c3cccnc3)cc2c1O", "Potency": "100 µM (active)"},
      {"smiles": "Oc1c(C=Nc2cccc3nsnc23)ccc2ccccc12", "Potency": "7.94 µM (active)"},
      {"smiles": "CSc1ccc(C2c3c(oc4ccccc4c3=O)C(=O)N2CCCN2CCOCC2)cc1", "note": "(centres undefined)", "activity change, negative = inhibition": -4.17},
      {"smiles": "CCCCOC(=O)c1ccc(N2C(=O)CC(N3CCN(C/C=C/c4ccccc4)CC3)C2=O)cc1", "note": "(centres undefined)", "activity change, negative = inhibition": -10.1},
      {"smiles": "COc1ccc(-c2nc(CS(=O)CC(=O)NCc3ccccn3)c(C)o2)cc1", "note": "(centres undefined)", "Potency": "17.8 µM (active)"},
      {"smiles": "CCOc1ccccc1NC(=O)NC1CCCCCCC1", "activity change, negative = inhibition": -7.77},
      {"smiles": "O=C(CCS(=O)(=O)c1ccccc1)NC1CCCC1", "activity change, negative = inhibition": 5.1},
      {"smiles": "CCOC(=O)c1c(NC(=O)/C=C/c2ccc(OC)cc2)sc2c1CCC(C)C2", "note": "(centres undefined)", "activity change, negative = inhibition": 2.9}
    ]}
  ]
}
